Source: the supplement of paper PMC10849652
The full data set covers some 8,800 targets. This sample favours those with a hit. About 0.5% of all pairs of compound and target were hits.

compound: Cc1nc(Nc2ncc(C(=O)Nc3c(C)cccc3Cl)s2)cc(N2CCN(CCO)CC2)n1 [dasatinib]; assay: log2 fold change, soluble protein after heating vs DMSO (PISA); higher = thermal stabilisation; K562 lysate, 10 uM; active = over 0.2 and 3.5 SD of the protein, either way, in both replicates (recomputed)
Outline: (§1)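 Dounce homogenisation of K562 pellets in PBS pH 7.4 with 1 mM MgCl2 produced a crude extract, used at 1 mg/mL protein. Exposure to 10 μM compound lasted 30 min, and aliquots were then heated for 3 min across 48°C-58°C, pooled and brought to 0.5% NP-40 at 4°C. The supernatant after 21,000xg for 90 min was quantified by TMTpro 16plex LC-MS/MS with channel sums equalised. Duplicate values are given as log-two fold change in thermal stability relative to solvent controls.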

Chain of UniProt Q8NEC7 (Q8NEC7 whole entry, looked up): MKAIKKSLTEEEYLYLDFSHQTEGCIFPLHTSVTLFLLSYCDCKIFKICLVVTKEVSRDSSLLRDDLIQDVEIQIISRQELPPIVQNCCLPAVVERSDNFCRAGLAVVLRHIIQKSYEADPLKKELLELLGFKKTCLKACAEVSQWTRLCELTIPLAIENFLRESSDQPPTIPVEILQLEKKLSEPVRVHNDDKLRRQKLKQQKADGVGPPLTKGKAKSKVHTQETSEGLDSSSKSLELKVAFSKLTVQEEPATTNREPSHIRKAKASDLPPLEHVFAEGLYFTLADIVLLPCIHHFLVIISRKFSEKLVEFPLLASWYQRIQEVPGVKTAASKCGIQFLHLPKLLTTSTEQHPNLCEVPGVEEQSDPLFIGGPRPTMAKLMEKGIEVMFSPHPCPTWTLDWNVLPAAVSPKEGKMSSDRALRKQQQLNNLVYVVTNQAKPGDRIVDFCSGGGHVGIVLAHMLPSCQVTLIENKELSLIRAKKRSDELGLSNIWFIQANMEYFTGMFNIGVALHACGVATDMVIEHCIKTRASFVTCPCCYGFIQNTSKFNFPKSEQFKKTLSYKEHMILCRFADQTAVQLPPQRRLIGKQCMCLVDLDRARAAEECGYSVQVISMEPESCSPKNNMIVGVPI
Chain of UniProt Q9H6D7 (Q9H6D7 whole entry, looked up): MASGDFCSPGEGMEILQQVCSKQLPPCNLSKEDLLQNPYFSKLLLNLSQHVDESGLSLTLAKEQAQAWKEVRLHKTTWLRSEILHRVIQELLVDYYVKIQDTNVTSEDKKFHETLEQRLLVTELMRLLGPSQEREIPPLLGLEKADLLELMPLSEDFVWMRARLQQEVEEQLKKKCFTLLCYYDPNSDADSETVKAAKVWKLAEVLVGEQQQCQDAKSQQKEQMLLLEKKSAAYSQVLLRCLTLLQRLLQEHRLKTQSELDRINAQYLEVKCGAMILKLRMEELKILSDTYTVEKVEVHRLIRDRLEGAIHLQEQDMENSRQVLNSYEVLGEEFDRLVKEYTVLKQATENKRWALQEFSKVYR
Chain of UniProt Q6DN03 (Q6DN03 whole entry, looked up): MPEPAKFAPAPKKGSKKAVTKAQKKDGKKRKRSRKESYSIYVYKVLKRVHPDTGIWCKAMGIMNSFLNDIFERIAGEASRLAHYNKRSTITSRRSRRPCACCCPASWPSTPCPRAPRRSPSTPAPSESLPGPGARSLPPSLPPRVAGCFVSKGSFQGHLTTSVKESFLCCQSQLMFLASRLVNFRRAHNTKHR
Chain of UniProt P19367 (P19367 whole entry, looked up): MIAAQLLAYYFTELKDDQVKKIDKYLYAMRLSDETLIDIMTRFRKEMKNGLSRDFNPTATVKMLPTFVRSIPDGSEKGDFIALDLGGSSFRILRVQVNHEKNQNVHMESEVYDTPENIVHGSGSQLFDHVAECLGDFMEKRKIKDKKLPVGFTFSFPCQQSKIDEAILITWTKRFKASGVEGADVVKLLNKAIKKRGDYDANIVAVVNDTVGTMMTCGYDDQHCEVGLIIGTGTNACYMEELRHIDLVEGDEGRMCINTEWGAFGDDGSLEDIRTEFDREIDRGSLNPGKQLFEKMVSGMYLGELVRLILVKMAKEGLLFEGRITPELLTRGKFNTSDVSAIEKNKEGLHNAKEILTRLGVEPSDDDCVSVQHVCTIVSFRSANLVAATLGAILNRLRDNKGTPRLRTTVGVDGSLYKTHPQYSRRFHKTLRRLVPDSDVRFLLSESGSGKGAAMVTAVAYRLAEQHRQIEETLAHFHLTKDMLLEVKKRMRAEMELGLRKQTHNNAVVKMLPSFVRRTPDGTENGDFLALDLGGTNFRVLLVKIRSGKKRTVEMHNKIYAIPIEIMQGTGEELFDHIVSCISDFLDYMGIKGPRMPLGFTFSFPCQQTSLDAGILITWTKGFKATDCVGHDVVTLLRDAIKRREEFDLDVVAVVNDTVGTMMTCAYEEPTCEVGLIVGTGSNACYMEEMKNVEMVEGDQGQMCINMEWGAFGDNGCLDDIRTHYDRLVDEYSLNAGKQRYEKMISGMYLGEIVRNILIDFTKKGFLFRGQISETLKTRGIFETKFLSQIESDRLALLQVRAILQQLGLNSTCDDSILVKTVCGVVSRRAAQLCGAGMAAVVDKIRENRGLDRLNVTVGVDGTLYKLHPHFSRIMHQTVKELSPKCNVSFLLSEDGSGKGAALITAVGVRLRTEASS
Chain of UniProt Q9NWZ3 (Q9NWZ3 whole entry, looked up): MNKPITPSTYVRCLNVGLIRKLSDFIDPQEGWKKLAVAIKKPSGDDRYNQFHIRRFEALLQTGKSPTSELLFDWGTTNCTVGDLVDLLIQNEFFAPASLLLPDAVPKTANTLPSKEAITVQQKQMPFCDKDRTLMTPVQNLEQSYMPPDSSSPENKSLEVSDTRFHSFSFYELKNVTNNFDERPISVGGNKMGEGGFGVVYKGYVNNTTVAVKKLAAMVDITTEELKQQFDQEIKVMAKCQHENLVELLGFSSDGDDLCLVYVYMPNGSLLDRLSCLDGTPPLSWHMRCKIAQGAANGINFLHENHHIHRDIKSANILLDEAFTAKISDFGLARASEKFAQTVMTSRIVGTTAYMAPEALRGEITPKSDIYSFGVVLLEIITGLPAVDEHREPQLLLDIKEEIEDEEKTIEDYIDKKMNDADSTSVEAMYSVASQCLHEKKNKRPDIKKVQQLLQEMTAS
Chain of UniProt P12081 (P12081 whole entry, looked up): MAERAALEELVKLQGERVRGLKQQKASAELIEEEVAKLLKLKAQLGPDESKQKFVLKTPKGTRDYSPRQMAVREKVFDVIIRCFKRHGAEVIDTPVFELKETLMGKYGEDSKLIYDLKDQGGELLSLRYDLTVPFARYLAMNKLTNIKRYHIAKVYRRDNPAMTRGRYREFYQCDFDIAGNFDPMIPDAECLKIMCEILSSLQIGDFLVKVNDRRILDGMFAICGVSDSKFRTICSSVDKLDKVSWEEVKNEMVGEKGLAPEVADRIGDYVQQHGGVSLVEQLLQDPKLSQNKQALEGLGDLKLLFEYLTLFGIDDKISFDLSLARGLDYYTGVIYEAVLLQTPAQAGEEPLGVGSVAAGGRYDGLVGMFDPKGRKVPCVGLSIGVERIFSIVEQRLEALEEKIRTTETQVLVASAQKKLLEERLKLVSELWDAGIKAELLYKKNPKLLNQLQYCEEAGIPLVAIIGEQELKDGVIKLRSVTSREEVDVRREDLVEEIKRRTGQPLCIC
Chain of UniProt Q9BUE6 (Q9BUE6 whole entry, looked up): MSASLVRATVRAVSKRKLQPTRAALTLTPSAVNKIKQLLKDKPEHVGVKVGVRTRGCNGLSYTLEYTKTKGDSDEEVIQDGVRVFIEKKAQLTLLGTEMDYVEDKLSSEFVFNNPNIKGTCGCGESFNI
Chain of UniProt P43250 (P43250 whole entry, looked up): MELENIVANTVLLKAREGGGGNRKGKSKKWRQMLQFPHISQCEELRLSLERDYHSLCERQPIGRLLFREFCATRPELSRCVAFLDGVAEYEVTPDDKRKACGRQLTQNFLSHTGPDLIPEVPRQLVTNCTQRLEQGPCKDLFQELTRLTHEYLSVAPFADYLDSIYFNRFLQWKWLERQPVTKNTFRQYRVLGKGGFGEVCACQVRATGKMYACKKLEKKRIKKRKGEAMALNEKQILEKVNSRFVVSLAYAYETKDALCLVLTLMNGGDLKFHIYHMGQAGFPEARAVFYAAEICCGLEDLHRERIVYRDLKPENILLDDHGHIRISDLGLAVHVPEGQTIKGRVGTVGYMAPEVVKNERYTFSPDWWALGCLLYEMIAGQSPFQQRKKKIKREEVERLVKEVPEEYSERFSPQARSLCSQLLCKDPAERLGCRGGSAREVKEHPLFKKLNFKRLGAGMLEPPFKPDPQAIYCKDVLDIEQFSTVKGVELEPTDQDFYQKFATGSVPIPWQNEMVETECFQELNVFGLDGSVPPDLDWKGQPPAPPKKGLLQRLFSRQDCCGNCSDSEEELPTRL
Chain of UniProt Q03013 (Q03013 whole entry, looked up): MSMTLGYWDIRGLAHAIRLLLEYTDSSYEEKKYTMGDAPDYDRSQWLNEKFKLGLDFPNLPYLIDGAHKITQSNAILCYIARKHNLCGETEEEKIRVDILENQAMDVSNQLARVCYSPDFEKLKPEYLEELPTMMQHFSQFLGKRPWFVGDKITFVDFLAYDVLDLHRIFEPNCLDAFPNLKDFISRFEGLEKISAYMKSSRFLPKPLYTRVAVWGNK
Chain of UniProt Q8WVV9 (Q8WVV9 whole entry, looked up): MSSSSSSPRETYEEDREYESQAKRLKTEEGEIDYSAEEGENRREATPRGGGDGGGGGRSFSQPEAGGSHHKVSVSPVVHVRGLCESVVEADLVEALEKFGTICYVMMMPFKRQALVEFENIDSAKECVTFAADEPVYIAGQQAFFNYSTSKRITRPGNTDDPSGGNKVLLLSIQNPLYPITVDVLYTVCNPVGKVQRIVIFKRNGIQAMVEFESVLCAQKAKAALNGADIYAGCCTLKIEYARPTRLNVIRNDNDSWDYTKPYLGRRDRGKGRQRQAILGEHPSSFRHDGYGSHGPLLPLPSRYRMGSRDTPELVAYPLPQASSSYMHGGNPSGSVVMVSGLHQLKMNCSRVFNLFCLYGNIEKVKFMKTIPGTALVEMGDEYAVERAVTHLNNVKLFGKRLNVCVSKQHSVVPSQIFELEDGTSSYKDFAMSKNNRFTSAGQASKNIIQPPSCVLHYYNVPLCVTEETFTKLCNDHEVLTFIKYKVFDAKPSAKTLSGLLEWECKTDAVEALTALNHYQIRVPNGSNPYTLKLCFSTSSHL
Chain of UniProt O15379 (O15379 whole entry, looked up): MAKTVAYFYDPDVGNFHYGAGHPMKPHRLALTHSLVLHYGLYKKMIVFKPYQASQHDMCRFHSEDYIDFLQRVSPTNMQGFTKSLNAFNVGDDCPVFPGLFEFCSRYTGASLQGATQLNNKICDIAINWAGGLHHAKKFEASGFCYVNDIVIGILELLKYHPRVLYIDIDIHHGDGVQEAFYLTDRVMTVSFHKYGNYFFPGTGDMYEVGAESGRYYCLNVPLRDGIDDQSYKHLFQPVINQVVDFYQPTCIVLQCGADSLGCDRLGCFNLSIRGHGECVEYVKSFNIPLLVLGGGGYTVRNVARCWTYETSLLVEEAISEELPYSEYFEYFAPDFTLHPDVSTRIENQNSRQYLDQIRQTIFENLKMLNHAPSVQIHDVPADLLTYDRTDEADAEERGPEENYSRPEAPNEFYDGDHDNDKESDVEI

log2 fold change, inactive:
IFNGR1 (UniProt P15260) -0.018
GSTCD (UniProt Q8NEC7) -0.003
GSTM4 (UniProt Q03013) -0.047
GNB1 (UniProt P62873) -0.078
HMGN4 (UniProt O00479) 0.192
KATNBL1 (UniProt Q9H079) 0.068
HNRNPAB isoform 3 (UniProt Q99729) 0.022
IRF2BPL (UniProt Q9H1B7) -0.043
HNRNPD isoform 3 (UniProt Q14103) 0.017
HDAC3 (UniProt O15379) 0.04
IGF2BP2 (UniProt Q9Y6M1) -0.055
IRAK4 (UniProt Q9NWZ3) 0.051
HSPB1 (UniProt P04792) -0.032
HK2 (UniProt P52789) -0.052
HAUS4 (UniProt Q9H6D7) -0.052
GNB4 (UniProt Q9HAV0) 0.048
GRK6 isoform 2 (UniProt P43250) 0.023
ILK (UniProt Q13418) 0.071
INPPL1 (UniProt O15357) -0.031
HNRNPLL (UniProt Q8WVV9) -0.019
GTF2I (UniProt P78347) -0.042
GPR108 (UniProt Q9NPR9) -0.035
GMPS (UniProt P49915) -0.016
HIST2H2BC (UniProt Q6DN03) 0.051
HARS (UniProt P12081) -0.006
HNRNPUL2 (UniProt Q1KMD3) 0.002
ISCA1 isoform 2 (UniProt Q9BUE6) 0
HSPA8 (UniProt E9PN89) -0.209
IMMT (UniProt Q16891) -0.075
HAUS5 (UniProt O94927) -0.071
IMPDH2 (UniProt P12268) -0.036
HSD17B10 (UniProt Q99714) -0.034
HK1 isoform 2 (UniProt P19367) -0.026
HIST2H2AA3 (UniProt Q6FI13) 0.081
HELQ (UniProt Q8TDG4) 0.021
ICAM2 (UniProt P13598) 0.013

compound: Cc1ncc(-c2ccnc(Nc3ccc(S(C)(=O)=O)cc3)n2)n1C(C)C; assay: as above
Outline: as §1

log2 fold change, inactive:
IFNGR1 (UniProt P15260) 0.133
GSTCD (UniProt Q8NEC7) -0.005
GSTM4 (UniProt Q03013) 0.054
GNB1 (UniProt P62873) 0.098
HMGN4 (UniProt O00479) 0.009
KATNBL1 (UniProt Q9H079) -0.159
HNRNPAB isoform 3 (UniProt Q99729) 0.024
IRF2BPL (UniProt Q9H1B7) 0.054
HNRNPD isoform 3 (UniProt Q14103) 0.017
HDAC3 (UniProt O15379) -0.026
IGF2BP2 (UniProt Q9Y6M1) -0.008
IRAK4 (UniProt Q9NWZ3) -0.012
HSPB1 (UniProt P04792) 0.012
HK2 (UniProt P52789) 0
HAUS4 (UniProt Q9H6D7) 0.016
GNB4 (UniProt Q9HAV0) 0.127
GRK6 isoform 2 (UniProt P43250) 0.005
ILK (UniProt Q13418) 0
INPPL1 (UniProt O15357) -0.02
HNRNPLL (UniProt Q8WVV9) 0.008
GTF2I (UniProt P78347) -0.011
GPR108 (UniProt Q9NPR9) 0.011
GMPS (UniProt P49915) 0
HIST2H2BC (UniProt Q6DN03) -0.01
HARS (UniProt P12081) -0.015
HNRNPUL2 (UniProt Q1KMD3) 0.009
ISCA1 isoform 2 (UniProt Q9BUE6) 0.111
HSPA8 (UniProt E9PN89) -0.055
IMMT (UniProt Q16891) 0.037
HAUS5 (UniProt O94927) -0.011
IMPDH2 (UniProt P12268) -0.009
HSD17B10 (UniProt Q99714) -0.001
HK1 isoform 2 (UniProt P19367) -0.005
HIST2H2AA3 (UniProt Q6FI13) 0.035
HELQ (UniProt Q8TDG4) 0.051
ICAM2 (UniProt P13598) 0.012
